According to PubChem BioAssay (NCATS):
Inconclusive results are not listed. A number with no mark means an inactive call. Activity calls are given as the source filed them. Calls come from the whole dose curve; as a rule, active = well fitted inhibition curve with a large enough effect; inconclusive = small, poorly fitted or top-dose-only effect; inactive = flat fitted curve, though single readings scatter.

The compounds below were run on CP203 (assay: qHTS profiling for inhibitors of Plasmodium falciparum proliferation (AID 504749;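 note: 0% = DMSO vehicle and full inhibition = artemisinin control; nearly all actives have a fitted effect of over 60% in size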)). Conditions: P. falciparum in erythrocytes, SYBR Green DNA, 72 h; series mostly up to 28.7 µM; activity, negative = inhibition: at the top concentration.
How it was run: (§1)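 P. falciparum-infected erythrocytes (0.3% parasitemia, 2.5% hematocrit) incubated with compound 72 h at 37 C, 5% CO2. Parasite DNA detected by SYBR Green after lysis, overnight at room temperature; normalised to 0.29 uM artemisinin and DMSO.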

Compound | activity, negative = inhibition | Potency
Nc1ncnc2c1ncn2[C@@H]1O[C@H](CO)[C@@H](O)[C@H]1O | 8.12% | –
CC(=O)Nc1ccc(/C=N/NC(N)=S)cc1 | – | inactive
CC1=C(/C=C/C(C)=C/C=C/C(C)=C/C(=O)O)C(C)(C)CCC1 | -6.11% | –
COc1cc(C)c(Cc2cnc(N)nc2N)cc1OC | -13.2% | –
Oc1cccc(O)c1 | 2.87% | –
CC(=O)CCC(=O)O | 11.3% | –
O=C(O)c1ccccc1-c1ccc(C(F)(F)F)cc1 | 11.4% | –
O=C(O)CN1C(=O)c2cccc3cccc(c23)C1=O | 0.101% | –
Cc1ncc(COP(=O)(O)O)c(C=O)c1O | 0.0552% | –
Cc1cc(C(C#N)c2ccc(Cl)cc2)c(Cl)cc1NC(=O)c1cc(I)cc(I)c1O (stereo not given) | -3.51% | –
CC(C)(C)C(=O)NCCCC(=O)O | 0.482% | –
NC(=O)NNc1ccccc1 | – | inactive
C[C@H]1O[C@@H](n2cc(F)c(=O)[nH]c2=O)[C@H](O)[C@@H]1O | 2.39% | –
COc1ccccc1O | -1.49% | –
Cc1cccc(Nc2cc(Cl)nc(SCC(=O)O)n2)c1C | -0.326% | –
Nc1ccc(S(=O)(=O)Nc2ccccc2)cc1 | 1.29% | –
CC(=O)NC(Cc1ccccc1)C(=O)O (stereo not given) | 3.82% | –
NS(=O)(=O)c1cc2c(cc1Cl)NC(CSCc1ccccc1)=NS2(=O)=O | -0.442% [at 12.8 µM] | –
CCCCCCCCCCCCCCCCCCOCC(O)CO (stereo not given) | 10.3% | –
O=C(O)CC(O)C(=O)O (stereo not given) | 1.63% | –
CC1=C(CC(=O)O)c2cc(F)ccc2/C1=C\c1ccc(S(C)=O)cc1 (stereo not given) | 1.26% | –
COC(=O)C1=C(C)NC(C)=C(C(=O)OC)C1c1ccccc1[N+](=O)[O-] | -8.51% | –
O=C1O[C@H]([C@@H](O)CO)C(O)=C1O | -0.774% | –

Each compound was assayed on CP211 in the same assay as above. Conditions: P. falciparum in erythrocytes, SYBR Green DNA, 72 h; series mostly up to 28.7 µM; activity, negative = inhibition: at the top concentration.
How it was run: as §1

Compound | activity, negative = inhibition | Potency
O=C1OC(OC(=O)c2cccnc2Nc2cccc(C(F)(F)F)c2)c2ccccc21 (stereo not given) | 0.309% | –
O=c1cc[nH]c(=S)[nH]1 | -3.52% | –
Nc1ncnc2c1ncn2[C@@H]1O[C@H](CO)[C@@H](O)[C@H]1O | -0.143% | –
O=c1cc[nH]c(=O)[nH]1 | 3.48% | –
CC(=O)Nc1ccc(/C=N/NC(N)=S)cc1 | – | inactive
CCn1cc(C(=O)O)c(=O)c2cnc(N3CCNCC3)nc21 | 0.977% [at 12.8 µM] | –
CC1(C)OC(=O)NC1=O | 5.43% | –
CC1=C(/C=C/C(C)=C/C=C/C(C)=C/C(=O)O)C(C)(C)CCC1 | -6.4% | –
COc1cc(C)c(Cc2cnc(N)nc2N)cc1OC | -0.726% | –
Oc1cccc(O)c1 | -0.553% | –
CC(=O)CCC(=O)O | -0.349% | –
O=C(O)c1ccccc1-c1ccc(C(F)(F)F)cc1 | 0.796% | –
O=C(O)CN1C(=O)c2cccc3cccc(c23)C1=O | 1.85% | –
Cc1ncc(COP(=O)(O)O)c(C=O)c1O | 2.63% | –
Cc1cc(O)cc2c1O[C@](C)(CCC[C@H](C)CCC[C@H](C)CCCC(C)C)CC2 | -4.67% | –
Cc1cc(C(C#N)c2ccc(Cl)cc2)c(Cl)cc1NC(=O)c1cc(I)cc(I)c1O (stereo not given) | 0.477% | –

Compound | activity, negative = inhibition | Potency
Cc1ccc(C(C)C)cc2c(C)ccc1-2 | -5.36% | –
Nc1ccc(S(=O)(=O)Nc2nccs2)cc1 | -2.75% | –
NC(=O)NNc1ccccc1 | – | inactive
C[C@H]1O[C@@H](n2cc(F)c(=O)[nH]c2=O)[C@H](O)[C@@H]1O | -7.89% | –
COc1ccccc1O | 2.55% | –
Cc1cccc(Nc2cc(Cl)nc(SCC(=O)O)n2)c1C | 1.6% | –
Nc1ccc(S(=O)(=O)Nc2ccccc2)cc1 | -23.6% | –
CC(=O)NC(Cc1ccccc1)C(=O)O (stereo not given) | -0.497% | –
NS(=O)(=O)c1cc2c(cc1Cl)NC(CSCc1ccccc1)=NS2(=O)=O | -8.36% [at 12.8 µM] | –
CCCCCCCCCCCCCCCCCCOCC(O)CO (stereo not given) | -2.17% | –
O=C(O)c1ccccn1 | -4.37% | –
O=C(O)CC(O)C(=O)O (stereo not given) | -0.11% | –
CC1=C(CC(=O)O)c2cc(F)ccc2/C1=C\c1ccc(S(C)=O)cc1 (stereo not given) | 1.74% | –
COC(=O)C1=C(C)NC(C)=C(C(=O)OC)C1c1ccccc1[N+](=O)[O-] | -8.55% | –
O=C1O[C@H]([C@@H](O)CO)C(O)=C1O | -2.5% | –

What follows are compounds tested on CP215 in the same assay as above. Conditions: P. falciparum in erythrocytes, SYBR Green DNA, 72 h; series mostly up to 28.7 µM; activity, negative = inhibition: at the top concentration.
How it was run: as §1

Compound | activity, negative = inhibition | Potency
O=C1OC(OC(=O)c2cccnc2Nc2cccc(C(F)(F)F)c2)c2ccccc21 (stereo not given) | -0.824% | –
Nc1ncnc2c1ncn2[C@@H]1O[C@H](CO)[C@@H](O)[C@H]1O | -10.8% | –
O=c1cc[nH]c(=O)[nH]1 | 1.87% | –
CC(=O)Nc1ccc(/C=N/NC(N)=S)cc1 | – | inactive
CC1=C(/C=C/C(C)=C/C=C/C(C)=C/C(=O)O)C(C)(C)CCC1 | 4.41% | –
COc1cc(C)c(Cc2cnc(N)nc2N)cc1OC | -0.141% | –
Oc1cccc(O)c1 | 11.6% | –
CC(=O)CCC(=O)O | 4.84% | –
O=C(O)c1ccccc1-c1ccc(C(F)(F)F)cc1 | -4.45% | –
O=C(O)CN1C(=O)c2cccc3cccc(c23)C1=O | 0.275% | –
Cc1ncc(COP(=O)(O)O)c(C=O)c1O | 1.41% | –
Cc1cc(C(C#N)c2ccc(Cl)cc2)c(Cl)cc1NC(=O)c1cc(I)cc(I)c1O (stereo not given) | -6.55% | –
CC(C)(C)C(=O)NCCCC(=O)O | -3.07% | –
Nc1ccc(S(=O)(=O)Nc2nccs2)cc1 | 2.32% | –
NC(=O)NNc1ccccc1 | – | inactive
C[C@H]1O[C@@H](n2cc(F)c(=O)[nH]c2=O)[C@H](O)[C@@H]1O | 8.33% | –
COc1ccccc1O | 7.26% | –
Cc1cccc(Nc2cc(Cl)nc(SCC(=O)O)n2)c1C | -11.2% | –
Nc1ccc(S(=O)(=O)Nc2ccccc2)cc1 | -1.37% | –
CC(=O)NC(Cc1ccccc1)C(=O)O (stereo not given) | 0.506% | –
NS(=O)(=O)c1cc2c(cc1Cl)NC(CSCc1ccccc1)=NS2(=O)=O | 1.13% [at 12.8 µM] | –
CCCCCCCCCCCCCCCCCCOCC(O)CO (stereo not given) | 9.44% | –
O=C(O)CC(O)C(=O)O (stereo not given) | 0.558% | –
CC1=C(CC(=O)O)c2cc(F)ccc2/C1=C\c1ccc(S(C)=O)cc1 (stereo not given) | 4.74% | –
COC(=O)C1=C(C)NC(C)=C(C(=O)OC)C1c1ccccc1[N+](=O)[O-] | -8.55% | –
O=C1O[C@H]([C@@H](O)CO)C(O)=C1O | 2.58% | –
